This is a sample that favours compounds with a hit; in the whole collection about 21% have one here.
Pf growth 96h: P. falciparum growth inhibition at 96 hour, primary screen for plastid delayed-death inhibitors; P. falciparum luciferase reporter growth, 96 h; Potency, µM (doses to about 28.7 µM), actives largely listed as inhibitors; 320,000 tested, 6.9% active
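Readout is luminescence from an integrated firefly luciferase in P. falciparum. Red cells, 2% hematocrit and 0.05% parasitemia final, were cultured with compound through two parasite generations (96 hours) at 37 C, 5% CO2.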
Sm TGR block: blocks Schistosoma mansoni thioredoxin glutathione reductase; Q962Y6; purified TGR, DTNB reduction, TNB absorbance 405 nm; Potency, µM (series often up to 114 µM), most hits filed as inhibitors; 360,000 tested, 3% active; AID 485364; also: nearly all actives have a fitted effect of over 60% in size
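TGR 20 nM + NADPH 100 uM (dispensed conc.), cpd preinc 15 min RT; start with NADPH (500 uM addition) then DTNB (15 mM addition). Kinetic TNB absorbance, 405 nm filter. Four-parameter Hill fit across titration.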
CHX counter: counter-screen hit for Shiga toxin inhibitors, cycloheximide; 300,000 tested, 12% active; max response, %; cell reporter, cycloheximide protein synthesis inhibition counterscreen; AID 2314; in the data active = max response mostly above about 13%, no sharp cut-off; inactive = mostly below about 14%; also: read at 38.3 µM for the half of the compounds with a filed dose
Pf growth 48h: inhibits P. falciparum growth in the first generation, 48 h; Potency, µM (highest dose often 28.7 µM), hits mostly inhibitors; P. falciparum luciferase growth in erythrocytes, 48 h; 310,000 tested, 5.9% active
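First compound was added to culture medium, then infected red cells at 0.1% parasitemia and 2% hematocrit (final). After incubation at 37 C under 5% CO2, luciferase detection reagent was dispensed and light output recorded.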
NS1 inh: influenza NS1 inhibition | Potency, µM (doses to about 46.1 µM) | 270,000 tested, 0.4% active; calls by dose curve; also: actives are rising curves; nearly all actives have a fitted effect of over 50% in size
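OD600 was taken as the measure of yeast growth restored by compound in an NS1-expressing S. cerevisiae strain. Cells had been washed out of glucose medium and diluted 1:100 into galactose -URA medium, pH 6.0.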
Shiga toxin inh: Shiga toxin inhibition; inhibition, % at 38.7 µM; Vero cells, Shiga toxin protein synthesis inhibition reporter; 290,000 tested, 9.2% active; in the data active = inhibition mostly above about 28%, no sharp cut-off; inactive = mostly below about 43%
Of the large screens only hits and unclear results are named; the others gave an inactive call. Unless noted, calls follow the shape of the dose curve; as a rule, active = well fitted curve in the direction sought with a large enough effect; inconclusive = small, poorly fitted or top-dose-only effect, or another doubt; inactive = no such curve, though single readings can be large; an effect the other way counts as inactive or inconclusive.

Cc1cc(NS(=O)(=O)c2ccc(NC(=S)NC(=O)c3ccncc3)cc2)no1	Sm TGR block inconclusive
Cc1cc(NC(=S)Nc2cccnc2)ccc1Br	Sm TGR block 18µM (no result: NS1 inh)
O=C(Nc1nc(-c2cccs2)cs1)c1ccc(Cl)s1	Pf growth 96h inconclusive, CHX counter 42, Shiga toxin inh 39
O=S(=O)(c1ccc(Oc2ccc(Cl)cc2)c(S(=O)(=O)N2CCCCC2)c1)N1CCCCC1	Pf growth 48h 4.7µM, NS1 inh inconclusive (no result: Pf growth 96h)
Cc1ccccc1NC(=O)/C(C#N)=C\c1ccsc1	CHX counter 28
Cc1cc(/C(N)=N/OC(=O)c2cccc(Cl)c2)no1	CHX counter 59, Shiga toxin inh 111
S=C(S)N1CCCC1	Pf growth 96h inconclusive, Pf growth 48h 10µM (no result: CHX counter, Shiga toxin inh)
CN(C)S(=O)(=O)c1cccc(C(=O)Nc2cc(Cl)ccc2O)c1	CHX counter 39.7, Pf growth 48h inconclusive
COc1cc(/C=N\NC(=O)c2ccc(Cn3cc(Br)c([N+](=O)[O-])n3)o2)cc(OC)c1O	NS1 inh inconclusive
Cc1ccccc1Nc1nc(-c2sc(NC(=O)c3ccc([N+](=O)[O-])cc3)nc2C)cs1	Pf growth 96h 13µM, CHX counter 16, Pf growth 48h inconclusive
CC(C)Cc1ccc(C(=O)Nc2ccc(Cc3ccncc3)cc2)o1	none
Cc1ccc(OCCN2CCN(C(=O)CCC(=O)Nc3nnc(CC(C)C)s3)CC2)cc1	Pf growth 96h 0.33µM, Pf growth 48h 12µM
O=C(O)c1ccc2c(c1)C(=O)N([C@H](Cc1ccccc1)C(=O)O)C2=O	none (no result: NS1 inh)
O=C(Nc1sc2c(c1C(=O)O)CCC2)c1cccc(Cl)c1	CHX counter 44, Shiga toxin inh 70
CC(=O)Oc1ccc2c(=O)c(Oc3ccccc3[N+](=O)[O-])coc2c1	none
Cc1cccc(NC(=O)CSc2nnc(-c3cccs3)o2)c1	none (no result: Pf growth 96h, CHX counter, Pf growth 48h, NS1 inh, Shiga toxin inh)
O=C(Nc1ccc(Cl)cc1)c1ccc2nsnc2c1	CHX counter 35.2, Shiga toxin inh 96.8 (no result: NS1 inh)
CC(C)CCOP(=O)(c1ccc(N(C)C)cc1)C(O)c1c(Cl)cccc1Cl (stereo unspecified)	Pf growth 96h 12µM, Pf growth 48h 10µM
CC(Nc1nc(-c2ccncc2)nc2ccccc12)c1ccccc1 (stereo unspecified)	Pf growth 96h 4.7µM, Pf growth 48h 5.2µM
CCOP(=O)(c1ccc(N(C)C)cc1)C(O)c1c(Cl)cccc1Cl (stereo unspecified)	Pf growth 96h inconclusive, Pf growth 48h inconclusive
Cc1cc(=O)oc(C)c1C(=O)N1CCN(C(c2ccccc2)c2ccccc2)CC1	Pf growth 96h 9.3µM, Sm TGR block inconclusive, Pf growth 48h 13µM
CCOC(=O)c1ccccc1NC(=O)c1ccccc1SC	Pf growth 48h inconclusive
O=C(O)c1cccc(S(=O)(=O)NCCc2ccccc2)c1	none
CCNc1nc(NCC)n2c(SCC(=O)Nc3ccc(C)c(C)c3)nnc2n1	Pf growth 48h 9.3µM (no result: CHX counter, NS1 inh, Shiga toxin inh)
CCCCNc1c(C(=O)OCC)c(C)nc2c1cnn2CC	Pf growth 96h 15µM, Pf growth 48h inconclusive (no result: Sm TGR block, CHX counter, Shiga toxin inh)
Cc1cc(/C(N)=N/OC(=O)c2ccc(Cl)cc2)no1	CHX counter 35, Shiga toxin inh 61
CCN(c1ccc(NC(=O)CCc2nc3sc4c(c3c(=O)[nH]2)CCCC4)cc1)C(C)C	Pf growth 96h inconclusive, Pf growth 48h inconclusive (no result: CHX counter, NS1 inh, Shiga toxin inh)
CCCCOP(=O)(c1ccc(N(C)C)cc1)C(O)c1cccnc1 (stereo unspecified)	none
O=C(COC(=O)c1cccc(S(=O)(=O)NCc2ccccc2)c1)NCC1CCCO1 (stereo unspecified)	none (no result: NS1 inh)
COc1ccc(C(O)P(=O)(OCCC(C)C)c2ccc(N(C)C)cc2)cc1OC (stereo unspecified)	Pf growth 96h inconclusive
CN(Cc1ccccc1)C(=O)CCSc1nc(-c2ccc3c(c2)OCO3)cc(C(F)(F)F)n1	Pf growth 48h 9.3µM
CC(C)NC(=O)c1ccc2c(c1)N(CC(=O)Nc1ccccc1F)C(=O)C(C)(C)O2	none
CCOC(=O)C1(Cc2ccccc2C)CCCN(C(=O)c2ccc(CSC)o2)C1 (stereo unspecified)	Pf growth 96h inconclusive, Sm TGR block inconclusive
c1csc(-c2ccc3ccccc3n2)c1	CHX counter 33
Cc1cc(C)c(NC(=O)c2cccc(NC(=O)c3ccco3)c2)c(C)c1	Pf growth 96h inconclusive, Pf growth 48h inconclusive
CN(C)S(=O)(=O)c1cccc(C(=O)Nc2ccccc2)c1	none
CCOc1ccccc1Nc1nc(-c2sc(NC(=O)c3ccc([N+](=O)[O-])cc3)nc2C)cs1	Pf growth 96h inconclusive, Pf growth 48h 3.3µM
Cc1cc2nc3c(c(=O)n2[nH]1)CCCC3	Pf growth 48h 12µM
COc1cccc(/C=C(/C#N)c2ccc(F)cc2)c1OCc1cccc(C(=O)O)c1	none
COc1ccc(-c2noc(-c3ccccc3C(=O)NCC3CCCO3)n2)cc1 (stereo unspecified)	CHX counter 19
CCN(CC)S(=O)(=O)c1ccc2c(c1)nc(SCC(=O)N(C)C1CCS(=O)(=O)C1)n2CC (stereo unspecified)	none (no result: CHX counter, NS1 inh, Shiga toxin inh)
CCOC(=O)c1ccccc1Nc1cn(C(C)=O)c2ccccc12	Pf growth 96h inconclusive (no result: Pf growth 48h)
Nc1cc(C(=O)c2ccccc2)ccc1N1CCOCC1	CHX counter 27, Shiga toxin inh 117
CCOc1ccc(N(CC)S(=O)(=O)N2CCCC(C(=O)Nc3ccc(OC)c(OC)c3)C2)cc1 (stereo unspecified)	none (no result: Pf growth 96h, CHX counter, Pf growth 48h, NS1 inh, Shiga toxin inh)
Oc1c(C=NCc2ccc(F)cc2)[nH]c2ccc(Br)c(Cl)c12	Sm TGR block 32µM, Pf growth 48h 2.6µM (no result: Pf growth 96h)
NC(=O)c1ccsc1NC(=O)C1CC1	none
CSc1ccccc1COC(=O)Nc1ccccc1C	CHX counter 29, Pf growth 48h inconclusive (no result: NS1 inh)
CC1(c2ccccc2)CC(C)(C)N2C(=O)C3(C(C#N)=C(N)Oc4cc(O)ccc43)c3cccc1c32 (stereo unspecified)	Pf growth 96h inconclusive (no result: Pf growth 48h)
Cc1ccc(C(=O)CN2C(=O)NC3(CCCCCC3)C2=O)c(C)c1	none (no result: CHX counter, NS1 inh, Shiga toxin inh)
COc1ccc2c(c1)cc1c(=O)n(CC(=O)NCCc3ccccc3)nc(C)n12	none (no result: Pf growth 96h, CHX counter, Pf growth 48h, NS1 inh, Shiga toxin inh)
CCC(C(=O)NCCCN1CCN(CCCNC(=O)C(CC)c2ccccc2)CC1)c1ccccc1 (stereo unspecified)	Pf growth 48h inconclusive
Cc1cc(N=Nc2ccc(Cl)cc2)cc(CN2CCOCC2)c1O	Pf growth 96h 2.3µM, Sm TGR block inconclusive, Pf growth 48h 4.7µM
COc1ccc(Cl)cc1NC(=O)CN1CCN(S(=O)(=O)c2ccc(F)cc2)CC1	Pf growth 48h 3.7µM
CCN1CCN(C(=O)c2cc(S(=O)(=O)N3CCCCC3)ccc2Cl)CC1	Pf growth 96h 10µM
c1cncc(-c2nc(N3CCCCCC3)c3ccccc3n2)c1	Pf growth 48h 0.47µM (no result: Pf growth 96h)
CC(C)(C)c1ccc(C(=O)/C(C#N)=C/c2cccs2)cc1	CHX counter 33, Shiga toxin inh 73
COc1ccccc1-c1noc(-c2ccccc2C(=O)NCC2CCCO2)n1 (stereo unspecified)	CHX counter 16
CN1CCN(c2c(F)cc3c(=O)c(C(=O)O)cn4c3c2SCC4)CC1	Pf growth 96h 5.22µM, Pf growth 48h inconclusive
Cc1ccc(NC(=O)Cn2c(=O)n(Cc3nc(-c4ccccc4)no3)c(=O)c3cc4c(cc32)OCO4)cc1C	none (no result: Pf growth 96h, CHX counter, Pf growth 48h, NS1 inh, Shiga toxin inh)

Source: PubChem BioAssay
